Assay [1] can be described thus: qHTS assay to test for compound auto fluorescence at 535 nm (green) in HEK293 cells (AID 720680).
Assay [2] in a line: qHTS assay to test for compound auto fluorescence at 460 nm (blue) in HEK293 cell free culture (AID 720681). An outline of the steps:
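Compounds were added to cell-free DMEM with 10% FBS and fluorescence read directly. The blue channel used 405 nm excitation and 460 nm emission, with triamterene as the reference fluorophore.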
In general terms: qHTS replaces the single test concentration by a dilution series.

Assay [3] in a line: qHTS assay to test for compound auto fluorescence at 535 nm (green) in HEK293 cell free culture (AID 720682). The essentials:
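Measurement is a direct plate read of green fluorescence (485 nm in, 535 nm out) after compound addition to serum-supplemented DMEM lacking cells, with fluorescein used to express intensities.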

A short description of assay [4]: qHTS assay to test for compound auto fluorescence at 590 nm (red) in HEK293 cell free culture (AID 720683). The essentials:
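Cell-free wells of DMEM with 10% FBS received compound, and intrinsic fluorescence was read at excitation/emission 540/590 nm. Values expressed as equivalence to Rose Bengal sodium.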

Assay [5] is described as follows: qHTS assay to test for compound auto fluorescence at 590 nm (red) in HepG2 cell free culture (AID 720684). The essentials:
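Compounds are added to culture medium (MEM, 10% FBS) lacking cells, then fluorescence is read at excitation 540 nm, emission 590 nm, with Rose Bengal sodium as the equivalency standard.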

Assay [6] in a line: qHTS assay to test for compound auto fluorescence at 535 nm (green) in HepG2 cell free culture (AID 720686).
Assay [7] deals with Glucocorticoid receptor (Homo sapiens) (UniProt P04150). Briefly: qHTS assay to identify small molecule agonists of the glucocorticoid receptor (GR) signaling pathway (AID 720691; active means well fitted activation curve with a large enough effect in the signal ratio in the repeat runs, not every such curve was filed as active; inconclusive means weak or mixed curves, or effect the other way; inactive means no such curve, though single readings can be large or run the other way; the % refers to the signal ratio; further: potency means the concentration at half of the fitted maximal effect). An outline of the steps: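 Fluorescence intensity from LiveBLAzer B/G FRET substrate (2 h, room temperature) reports beta-lactamase expression driven by the glucocorticoid response element in GR-bla HeLa cells after 18 h compound exposure at 37 C.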
Sequence of Glucocorticoid receptor (Homo sapiens) (P04150 whole entry, looked up): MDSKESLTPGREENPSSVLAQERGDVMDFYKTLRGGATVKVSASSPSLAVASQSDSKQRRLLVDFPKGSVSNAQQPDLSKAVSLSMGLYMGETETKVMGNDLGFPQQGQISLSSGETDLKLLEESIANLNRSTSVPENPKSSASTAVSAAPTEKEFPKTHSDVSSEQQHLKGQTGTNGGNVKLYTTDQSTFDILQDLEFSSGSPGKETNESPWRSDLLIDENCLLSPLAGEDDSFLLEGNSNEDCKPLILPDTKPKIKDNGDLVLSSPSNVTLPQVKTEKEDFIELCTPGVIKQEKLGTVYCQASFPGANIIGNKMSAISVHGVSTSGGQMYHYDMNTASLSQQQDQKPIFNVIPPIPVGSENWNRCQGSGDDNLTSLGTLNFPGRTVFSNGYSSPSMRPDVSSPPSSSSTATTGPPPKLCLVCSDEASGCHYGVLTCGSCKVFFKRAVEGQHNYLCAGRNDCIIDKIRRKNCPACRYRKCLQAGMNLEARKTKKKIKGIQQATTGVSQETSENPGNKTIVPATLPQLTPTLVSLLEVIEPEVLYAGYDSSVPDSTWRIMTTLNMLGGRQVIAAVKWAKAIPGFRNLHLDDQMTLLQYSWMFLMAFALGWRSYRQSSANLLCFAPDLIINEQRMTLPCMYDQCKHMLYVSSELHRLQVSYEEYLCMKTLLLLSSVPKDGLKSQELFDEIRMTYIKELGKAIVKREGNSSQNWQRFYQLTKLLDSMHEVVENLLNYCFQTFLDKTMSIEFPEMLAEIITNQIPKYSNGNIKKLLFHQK

Assay [8] shares this target. Briefly: qHTS assay to identify small molecule antagonists of the glucocorticoid receptor (GR) signaling pathway (AID 720692; active means well fitted inhibition curve with a large enough effect in the signal ratio in the repeat runs, not every such curve was filed as active; inconclusive means weak or mixed curves, or effect the other way; inactive means no such curve, though single readings can be large or run the other way; the % refers to the signal ratio; further: potency means the concentration at half of the fitted maximal effect). The essentials: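 HeLa GR-bla cells; cmpd + dex 5 nM final, 18 h 37 C; LiveBLAzer B/G FRET substrate 2 h RT; fluorescence intensity read. Antagonist mode, qHTS.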
A short description of assay [9]: qHTS assay to identify small molecule antagonists of the glucocorticoid receptor (GR) signaling pathway - cell viability counter screen (AID 720693). Further: nearly all actives have a fitted effect of over 55% in size. Further: potency means the concentration at half of the fitted maximal effect.
Assay [10] is described as follows: qHTS assay for identifying genotoxic compounds that show differential cytotoxicity against isogenic chicken DT40 cell lines with known DNA damage response pathways - Rev3 mutant cell line (AID 743014). Further: nearly all actives have a fitted effect of over 55% in size. Further: potency means the concentration at half of the fitted maximal effect.
The nature of assay [11]: qHTS assay for identifying genotoxic compounds that show differential cytotoxicity against isogenic chicken DT40 cell lines with known DNA damage response pathways - Rad54/Ku70 mutant cell line (AID 743015). Further: nearly all actives have a fitted effect of over 60% in size. Further: potency means the concentration at half of the fitted maximal effect.
A short description of assay [12]: qHTS assay to identify small molecule antagonists of the androgen receptor (AR) signaling pathway - cell viability counter screen (AID 743033; further: nearly all actives have a fitted effect of over 45% in size; further: potency means the concentration at half of the fitted maximal effect).
Assay [13] is described as follows: qHTS assay to identify small molecule antagonists of the androgen receptor (AR) signaling pathway using the MDA cell line - cell viability counter screen (AID 743041; further: nearly all actives have a fitted effect of over 45% in size). The essentials: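 Same-well cytotoxicity was assessed by CellTiter-Fluor in MDA-kb2 AR-luc cells after 16 h of compound treatment under R1881 agonism.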
The nature of assay [14]: qHTS assay for identifying genotoxic compounds that show differential cytotoxicity against isogenic chicken DT40 cell lines with known DNA damage response pathways - wild type cell line (AID 743012). Further: nearly all actives have a fitted effect of over 60% in size. Further: potency means the concentration at half of the fitted maximal effect. The essentials:
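Wild type DT40, 300 cells/well, ~0.5 h settle at 37 C/5% CO2; compounds in DMSO added by pintool; 40 h at 37 C/5% CO2; CellTiter-Glo, 30 min RT; luminescence.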

For assay [15], the target named is Androgen receptor (Homo sapiens) (UniProt P10275). Kind of assay: qHTS assay to identify small molecule antagonists of the androgen receptor (AR) signaling pathway (AID 743035; active means well fitted inhibition curve with a large enough effect in the signal ratio in the repeat runs, not every such curve was filed as active; inconclusive means weak or mixed curves, or effect the other way; inactive means no such curve, though single readings can be large or run the other way; the % refers to the signal ratio; further: potency means the concentration at half of the fitted maximal effect). An outline of the steps:
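Fluorescence from a beta-lactamase FRET substrate (LiveBLAzer B/G, 2 h, room temperature) measured inhibition of R1881-stimulated signaling in GeneBLAzer AR-UAS-bla HEK293 cells exposed to compound for 16 h at 37C.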

Assay [16] shares this target. Kind of assay: qHTS assay to identify small molecule agonists of the androgen receptor (AR) signaling pathway (AID 743036; active means well fitted activation curve with a large enough effect in the signal ratio in the repeat runs, with a control signal flat, not every such curve was filed as active; inconclusive means weak or mixed curves, or effect the other way; inactive means no such curve, though single readings can be large or run the other way; the % refers to the signal ratio). The essentials:
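Beta-lactamase under UAS control, stably integrated in HEK293 GripTite cells, reports receptor activation. After 16 h compound treatment, cells received FRET substrate for 2 h at room temperature before fluorescence reading.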

Assay [17] has the same target. Briefly: qHTS assay to identify small molecule agonists of the androgen receptor (AR) signaling pathway using the MDA cell line (AID 743040; further: nearly all actives have a fitted effect of over 20% in size). An outline of the steps:
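Human breast carcinoma MDA-kb2 reporter cells (MMTV-luc, AR/GR elements) were treated for 16 h at 37C in 0% CO2 following a 5 h settling period. Signal was quantified by ONE-Glo luminescence.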

For assay [18] the target is unchanged. Briefly: qHTS assay to identify small molecule antagonists of the androgen receptor (AR) signaling pathway using the MDA cell line (AID 743042; further: nearly all actives have a fitted effect of over 55% in size; further: potency means the concentration at half of the fitted maximal effect). An outline of the steps:
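MDA-kb2 breast carcinoma cells carrying MMTV-luciferase (AR/GR responsive) were co-treated with compounds and the agonist R1881 for 16 h at 37C. Inhibition read as ONE-Glo luminescence; CellTiter-Fluor fluorescence measured in parallel for cytotoxicity.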

Assay [19] can be described thus: qHTS assay to test for compound auto fluorescence at 460 nm (blue) in HepG2 cells (AID 720687). The essentials: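 HepG2 cells in MEM with 10% FBS, attached overnight at 37 C, were exposed to compound or DMSO for 1 hr at 37 C, 5% CO2. Blue fluorescence was read at 405/460 nm, with triamterene as reference fluorophore.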

Each structure is given as a SMILES string. Values joined by “and” are separate entries in the source; they are usually repeats but may differ in a detail not shown here. Equal values may be shown once. Some structures have more than one record in an assay (separate samples or runs), and their calls can disagree. Active and inactive are the calls of the source. Unless noted, the call rests on the fitted dose curve; in most records, active means well fitted curve in the direction sought with a large enough effect in the repeat runs; inconclusive means weak or mixed curves; inactive means no such curve, though single readings can be large; an effect the other way counts as inactive or inconclusive.

The source of these data is PubChem BioAssay (Tox21).

Sequence of Androgen receptor (Homo sapiens) (P10275 whole entry, looked up): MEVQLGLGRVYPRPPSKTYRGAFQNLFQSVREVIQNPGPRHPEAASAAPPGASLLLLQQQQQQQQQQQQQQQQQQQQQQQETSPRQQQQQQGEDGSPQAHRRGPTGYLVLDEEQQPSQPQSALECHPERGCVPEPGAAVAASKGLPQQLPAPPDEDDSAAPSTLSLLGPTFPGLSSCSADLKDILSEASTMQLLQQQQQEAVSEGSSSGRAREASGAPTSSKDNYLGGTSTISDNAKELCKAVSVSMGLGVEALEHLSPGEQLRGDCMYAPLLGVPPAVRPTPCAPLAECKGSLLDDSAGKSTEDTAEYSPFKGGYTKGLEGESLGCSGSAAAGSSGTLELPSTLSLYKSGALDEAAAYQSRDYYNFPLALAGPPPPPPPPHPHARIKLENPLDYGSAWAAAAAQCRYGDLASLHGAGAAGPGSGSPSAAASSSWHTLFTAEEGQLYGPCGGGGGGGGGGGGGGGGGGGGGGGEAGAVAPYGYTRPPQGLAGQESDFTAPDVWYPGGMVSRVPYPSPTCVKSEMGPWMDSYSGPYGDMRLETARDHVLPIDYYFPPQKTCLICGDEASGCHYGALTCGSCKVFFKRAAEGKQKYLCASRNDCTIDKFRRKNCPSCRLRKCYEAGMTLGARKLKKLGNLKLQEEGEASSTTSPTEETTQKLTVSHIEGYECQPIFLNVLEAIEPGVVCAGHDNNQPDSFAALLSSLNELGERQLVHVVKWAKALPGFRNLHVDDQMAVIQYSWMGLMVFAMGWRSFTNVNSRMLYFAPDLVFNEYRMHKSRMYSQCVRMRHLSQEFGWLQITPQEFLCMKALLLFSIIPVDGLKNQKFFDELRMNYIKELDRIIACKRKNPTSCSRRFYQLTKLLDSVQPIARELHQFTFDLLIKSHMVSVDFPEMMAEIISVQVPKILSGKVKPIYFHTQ

On to `CC1=CC2C3CC(C=C3C)C2C1` (stereo not drawn), for which the Potency entry in assay [1], in assay [3], in [4], in [5], in assay [6] and in assay [7] was “inactive” each time. Besides, the Potency result in assay [8], in assay [9], in assay [12] and in assay [13] was “inactive” each time. For the same molecule, the molecule was called inactive in assay [2]. For the same molecule, the Potency result in assay [10] is “inactive and 54.5 µM (active)”; in assay [11], “inactive and 30.6 µM (active)”.
Regarding `Nc1ncn([C@@H]2O[C@H](CO)[C@@H](O)[C@H]2O)c(=O)n1`, the Potency entry in assay [1], in assay [3], in assay [4], in assay [5], in assay [6] and in assay [7] was “inactive” throughout. The Potency entry in assay [17] and in assay [13] was “inactive” throughout. Moreover, the molecule was called inactive in [2] and in assay [16]. For the same molecule, the Potency in assay [8] is 3.01 µM (active) and 1.74 µM (active); in assay [14], 1.88 µM (active) and 1.54 µM (active); in [10], 1.88 µM (active) and 1.22 µM (active); in [11] it was 841 nM (active) and 386 nM (active); in assay [15] it was 3.38 µM (active) and 1.1 µM (active); in assay [18] it was 5.96 µM (active) and 2.73 µM (active).
Take `CC(C)CC(C)(O)C#CC(C)(O)CC(C)C` (stereo not drawn): the Potency entry in assay [1], in assay [3], in assay [4], in assay [5], in assay [6] and in [7] was “inactive” each time. Moreover, the Potency entry in [8], in assay [9], in [14], in assay [12] and in assay [13] was “inactive” each time. For the same molecule, in assay [2], the molecule was classed as inactive. Also, the Potency in assay [10] and in [11] was 54.5 µM (active) in each case.
For `CC(=O)Oc1ccccc1C(=O)Nc1ncc([N+](=O)[O-])s1`, the Potency entry in [1], in [3], in [4], in [5], in assay [6] and in assay [13] was “inactive” each time. Besides, the outcome in [2] and in [19] was inactive. Also, the Potency in assay [9] was 11.2 µM (active); in [14], 13.3 µM (active); in [10], 10.6 µM (active) and 62.4 µM (active); in assay [11], 13.3 µM (active); in [12], “inactive and 7.06 µM (active)”.
Consider `O=C(c1ccc(OCCN2CCCCC2)cc1)c1c(-c2ccc(O)cc2)sc2cc(O)ccc12`, for which the Potency result in [1], in assay [3], in assay [4], in [5] and in [6] was “inactive” in each case. The call in assay [2] and in assay [19] was inactive. Besides, the Potency in assay [9] was 23.9 µM (active); in assay [14], 3.35 µM (active) and 27.3 µM (active) and 5.45 µM (active); in [10], 1.06 µM (active) and 612 nM (active) and 686 nM (active); in [11] it was 7.5 µM (active) and 9.7 µM (active) and 1.37 µM (active); in assay [12], 21.9 µM (active) and 38.9 µM (active).
As for `CC1=CCC(C(C)(C)O)CC1` (stereo not drawn), the Potency entry in [1], in [3], in [4], in assay [5], in assay [6] and in assay [9] was “inactive” each time. Also, the Potency result in [14], in assay [10], in assay [11], in assay [12], in assay [15] and in [17] was “inactive” throughout. In addition, the Potency result in assay [18] was “inactive”. Also, the outcome in [2] and in assay [16] was inactive.
Consider `O=C(OCc1ccccc1)c1ccccc1O`, for which the Potency result in [1], in assay [3], in assay [4], in assay [5], in assay [6] and in assay [7] was “inactive” each time. Also, the Potency result in assay [8], in assay [9], in assay [12] and in assay [13] was “inactive” throughout. Besides, the molecule was called inactive in assay [2] and in assay [19].
On to `COc1cccc2c1C(=O)c1c(O)c3c(c(O)c1C2=O)C[C@@](O)(C(=O)CO)C[C@@H]3O[C@H]1C[C@H](N)[C@H](O)[C@H](C)O1`, for which the Potency entry in assay [1], in assay [3], in assay [4], in assay [5], in [6] and in [8] was “inactive” each time. Besides, the Potency result in assay [12] was “inactive”. Besides, the outcome in assay [2] and in assay [19] was inactive. Further, the Potency in [7] was 535 nM [inconclusive] (active) and 174 nM (active); in [14] it was “inactive and 66.8 nM (active) and 24.3 nM (active)”; in assay [10] it was “inactive and 84.1 nM (active) and 9.7 nM (active)”; in assay [11], “inactive and 10.6 nM (active) and 3.1 nM (active)”.
